An excerpt weighted towards active compounds, which were near 2.8% of everything screened.
HEK293 viab – reduces viability of HEK-293 SNCA reporter cells. HEK-293-SNCA-luc viability, GF-AFC fluorescence, 24 h. Potency, µM (titrated, usually from 57.1 µM), without a hit: at the top dose activity change, negative = cytotoxicity, hits mostly cytotoxic. hit rate 0.12% among 150,000;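 note: potency is the fitted concentration of half-maximal effect; 0% = DMSO-treated cells and -100% = medium-only wells without cells; nearly all actives have a fitted effect of over 30% in size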
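HEK-293-SNCA-luc cells (1500/well) plated 24 h, then exposed 24 h to a dilution series; GF-AFC added 30 min at 37C, fluorescence 405/540 nm; normalised to medium-only and DMSO wells, Hill fit.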
SNCA expr inh – SNCA gene expression inhibition. HEK-293 SNCA-luciferase knock-in, luminescence, 24 h. Potency, µM (titrated, usually from 57.2 µM), without a hit: at the highest dose activity change, negative = inhibition, most hits filed as inhibitors. hit rate 0.17% among 140,000. AID 1671194;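 note: potency is the fitted concentration of half-maximal effect; plate controls were DMSO cells for no effect and cell-free wells for full effect; nearly all actives have a fitted effect of over 45% in size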
IP6K1 inh – blocks human inositol hexakisphosphate kinase 1. IP6K1 kinase, ADP-Glo luminescence, 2 h; hits give low values. activity change, % (series mostly up to about 58 µM). hit rate 0.81% among 140,000; in the data active = activity change below about -25%; note: % is set by controls: 0 for no effect and ±100 for the full control effect
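ADP-Glo luminescence measures ADP made by human IP6K1 during a 2 h RT reaction with ATP/IP6 (mix at 1.3 mM/130 uM); top library doses 57.5 and 19.1 uM final.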
KDM5B inh – KDM5B demethylase inhibition | KDM5B demethylase, FDH-coupled NADH fluorescence (FDH is formaldehyde dehydrogenase) | Potency, µM (highest dose often 57.7 µM), hits mostly inhibitors | hit rate 2.6% among 220,000; note: potency is the fitted concentration of half-maximal effect; 0% is about no effect; nearly all actives have a fitted effect of over 70% in size
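Here, H3K4me3 peptide (12.5 µM in substrate mix) is demethylated by KDM5BΔAP, 200 nM final, after 10 min compound exposure. Formaldehyde product is coupled through FDH (0.25 U/mL in mix) to NADH fluorescence; 30-min ΔRFU feeds dose-response curves.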
IP6K1 inh cnf – confirmation of human IP6K1 inhibitors; hit rate 13% among 1,200; Potency, µM (top dose mostly 49 µM), for the others: top-dose activity change, negative = inhibition, most hits filed as inhibitors; shares compounds with IP6K1 inh; recombinant IP6K1 kinase, ADP-Glo luminescence, 2 h; note: potency is the fitted concentration of half-maximal effect; % is set by controls: 0 for no effect and ±100 for the full control effect; nearly all actives have a fitted effect of over 65% in size
* marks the source's active call; other numbers are inactive results; [ ] = another dose, or the depositor's remark. Unless noted, calls come from the whole dose curve; as a rule, active = well fitted curve in the direction sought with a large enough effect; inconclusive = small, poorly fitted or top-dose-only effect, or another doubt; inactive = no such curve, though single readings can be large; an effect the other way counts as inactive or inconclusive.

Results for COc1ccc(CCNCc2ccc(OC)c3ccccc23)cc1 ?
HEK293 viab: 12%; IP6K1 inh: 1

Results for COc1cc2c(cc1OCC1CC1)NC(=O)C21CCN(C(=O)c2cccnc2)CC1 ?
HEK293 viab: 7%[87.6 µM]; SNCA expr inh: 9%[87.6 µM]; IP6K1 inh: -25*; KDM5B inh: inactive; IP6K1 inh cnf: -4%

What do the screens show for `CN1CCc2cc3c(cc2C1C1OC(=O)c2c1ccc1c2OCO1)OCO3` (stereo unspecified)?
HEK293 viab: 9%; IP6K1 inh: 1

Results for Cc1nc(-c2ccc(C(F)(F)F)cc2)cc([C@H]2CN3CC[C@H]2C[C@@H]3CNC(=O)CCC(=O)O)n1 ?
HEK293 viab: 1%; SNCA expr inh: 19%; IP6K1 inh: 5; KDM5B inh: inactive

How did O=C(C1CCCC1)N1[C@H]2CC[C@@H]1c1cnc(-c3ccc(F)cc3)nc1C2 do in these assays?
HEK293 viab: -3%; SNCA expr inh: -19%; IP6K1 inh: 2; KDM5B inh: inactive

How did O=C(NC1CC1)[C@H]1CN2CCC1C[C@@H]2Cn1cc(CCO)nn1 (stereo partly specified) do in these assays?
HEK293 viab: 1%[87.6 µM]; SNCA expr inh: 0%[87.6 µM]; IP6K1 inh: 8; KDM5B inh: inactive

Results for c1ccc2c(c1)OCC(C1=NCCN1)O2 (stereo unspecified) ?
HEK293 viab: inconclusive; SNCA expr inh: -27%; IP6K1 inh: -44*; IP6K1 inh cnf: -8%

What do the screens show for `CCOc1cc(CNCCc2c[nH]c3ccc(OC)cc23)ccc1O`?
KDM5B inh: inactive

Results for Cc1nc(-c2ccccc2Br)cc([C@H]2CN3CC[C@H]2C[C@@H]3CNC(=O)CSCC(=O)O)n1 ?
HEK293 viab: 0%; SNCA expr inh: 5%; IP6K1 inh: 17; KDM5B inh: 25µM*

What do the screens show for `Cc1ccc([N+](=O)[O-])[c]2c1[O][Hg]2`?
HEK293 viab: inconclusive; SNCA expr inh: inconclusive; IP6K1 inh: -83*; IP6K1 inh cnf: 1µM*

Results for CC(=O)Nc1ccc(S(=O)(=O)NC[C@H]2C[C@@H]3CCN2C[C@@H]3c2cc(-c3ccccc3Br)nc(C)n2)cc1 ?
HEK293 viab: -7%; SNCA expr inh: 9%; IP6K1 inh: 8; KDM5B inh: inactive

What do the screens show for `COc1ccccc1-c1cc([C@H]2CN3CC[C@H]2C[C@@H]3COC(=O)NC(C)C)nc(C)n1`?
HEK293 viab: 0%[87.6 µM]; SNCA expr inh: inconclusive; IP6K1 inh: 4; KDM5B inh: 40µM*

Results for COc1ccc(-c2cc([C@H]3CN4CC[C@H]3C[C@@H]4CNC(=O)C(C)(C)C)nc(C)n2)cc1OC ?
HEK293 viab: 2%; SNCA expr inh: 6%; IP6K1 inh: 1; KDM5B inh: 32µM*

How did COc1cc2c(cc1Oc1ccccc1)NC(=O)C21CCN(c2nc(C)cnc2C)CC1 do in these assays?
HEK293 viab: inconclusive; SNCA expr inh: inconclusive; IP6K1 inh: -32*; KDM5B inh: 32µM*; IP6K1 inh cnf: inconclusive

How did CCS(=O)(=O)N1[C@H]2CC[C@@H]1c1cnc(-c3ccc(F)cc3)nc1C2 do in these assays?
HEK293 viab: -3%; SNCA expr inh: 35%; IP6K1 inh: 4; KDM5B inh: inactive

Results for O=C1c2ccccc2C(=O)C1C(=O)C(c1ccccc1)c1ccccc1 ?
HEK293 viab: -10%[23.9 µM]; SNCA expr inh: -43%[25.6 µM]; IP6K1 inh: -28*; IP6K1 inh cnf: inconclusive

Results for NC1=NC(=O)N2CC12 (stereo unspecified) ?
HEK293 viab: -15%; SNCA expr inh: 9.6µM*

Screens: PubChem, National Center for Advancing Translational Sciences (NCATS)
